This is an account of results in publication PMC11006913.

Holding throughout (assay): PBM; 200 nM protein, PBS
Holding throughout (settings): dsDNA, one strand shown

For test [1], the target named is HOXB4 (Homo sapiens, UniProt P17483 148-234).
Test [2] deals with HOXA4 (Homo sapiens, UniProt Q00056 201-287, W262R).
In test [3] the target is HOXA4 (Homo sapiens, UniProt Q00056 201-287, R217L).
In test [4] the target is HOXB4 (Homo sapiens, UniProt P17483 148-234, V174I).
For test [5], the target named is HOXA4 (Homo sapiens, UniProt Q00056 201-287).
Chain of HOXA4 (Homo sapiens, UniProt Q00056 201-287) (Q00056 201-287): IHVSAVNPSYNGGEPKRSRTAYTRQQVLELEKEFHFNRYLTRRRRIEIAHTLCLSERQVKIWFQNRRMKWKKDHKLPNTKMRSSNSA
Test [6] concerns the target HOXA4 (Homo sapiens, UniProt Q00056 201-287, W262F).
In test [7] the target is HOXC9 (Homo sapiens, UniProt P31274 178-260, K195R).
Chain of HOXC9 (Homo sapiens, UniProt P31274 178-260, K195R) (P31274 178-260 K195R): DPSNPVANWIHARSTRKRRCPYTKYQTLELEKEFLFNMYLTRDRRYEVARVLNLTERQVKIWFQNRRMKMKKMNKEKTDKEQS
Test [8] concerns the target HOXC9 (Homo sapiens, UniProt P31274 178-260).
Test [9] concerns the target HOXC9 (Homo sapiens, UniProt P31274 178-260, R193K).
Test [10] has as its target HOXA2 (Homo sapiens, UniProt O43364 129-215, R185T).
Test [11] has as its target HOXA2 (Homo sapiens, UniProt O43364 129-215, R185K).
The target of test [12] is HOXA2 (Homo sapiens, UniProt O43364 129-215, Y150S).
Chain of HOXA2 (Homo sapiens, UniProt O43364 129-215, Y150S) (O43364 129-215 Y150S): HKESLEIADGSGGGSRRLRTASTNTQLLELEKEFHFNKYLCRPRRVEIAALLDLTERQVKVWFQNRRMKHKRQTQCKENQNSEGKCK
For test [13], the target named is HOXA2 (Homo sapiens, UniProt O43364 129-215).
Chain of HOXA2 (Homo sapiens, UniProt O43364 129-215) (O43364 129-215): as the sequence (O43364 129-215 Y150S) above, with S22Y counted along it
The target in test [14] is HOXB6 (Homo sapiens, UniProt P17509 132-218, K202E).
Chain of HOXB6 (Homo sapiens, UniProt P17509 132-218, K202E) (P17509 132-218 K202E): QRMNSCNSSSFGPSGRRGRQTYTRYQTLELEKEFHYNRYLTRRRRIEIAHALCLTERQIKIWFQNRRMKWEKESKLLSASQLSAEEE
Test [15] addresses ALX3 (Homo sapiens, UniProt O95076 139-225, N203Q).
Test [16] has as its target ALX3 (Homo sapiens, UniProt O95076 139-225).
The target in test [17] is ALX3 (Homo sapiens, UniProt O95076 139-225, L168Q).
Chain of ALX3 (Homo sapiens, UniProt O95076 139-225, L168Q) (O95076 139-225 L168Q): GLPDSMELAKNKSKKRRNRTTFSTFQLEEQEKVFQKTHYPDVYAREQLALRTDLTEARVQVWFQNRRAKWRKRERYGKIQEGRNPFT
Test [18] has as its target ALX3 (Homo sapiens, UniProt O95076 139-225, L168V).
Test [19] has as its target ALX3 (Homo sapiens, UniProt O95076 139-225, N203S).
The target of test [20] is HOXB6 (Homo sapiens, UniProt P17509 132-218).
Chain of HOXB6 (Homo sapiens, UniProt P17509 132-218) (P17509 132-218): as the sequence (P17509 132-218 K202E) above, with E71K counted along it
Test [21] has as its target HOXA7 (Homo sapiens, UniProt P31268 116-202).
Test [22] has as its target VAX1 (Homo sapiens, UniProt Q5SQQ9 86-172).
Test [23] deals with VAX1 (Homo sapiens, UniProt Q5SQQ9 86-172, T142I).
Chain of VAX1 (Homo sapiens, UniProt Q5SQQ9 86-172, T142I) (Q5SQQ9 86-172 T142I): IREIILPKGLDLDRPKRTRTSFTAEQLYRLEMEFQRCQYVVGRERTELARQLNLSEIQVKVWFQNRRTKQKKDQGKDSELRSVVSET
Test [24] concerns the target HOXA7 (Homo sapiens, UniProt P31268 116-202, W177C).
Test [25] addresses VAX1 (Homo sapiens, UniProt Q5SQQ9 86-172, K157R).

Chain of HOXA4 (Homo sapiens, UniProt Q00056 201-287, W262F) (Q00056 201-287 W262F): as the sequence (Q00056 201-287) above, with W62F counted along it
Chain of HOXA4 (Homo sapiens, UniProt Q00056 201-287, W262R) (Q00056 201-287 W262R): as the sequence (Q00056 201-287) above, with W62R counted along it
Chain of HOXB4 (Homo sapiens, UniProt P17483 148-234, V174I) (P17483 148-234 V174I): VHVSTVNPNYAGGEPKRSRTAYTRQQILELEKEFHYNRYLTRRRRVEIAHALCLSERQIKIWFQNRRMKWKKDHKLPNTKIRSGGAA
Chain of HOXB4 (Homo sapiens, UniProt P17483 148-234) (P17483 148-234): as the sequence (P17483 148-234 V174I) above, with I27V counted along it
Chain of HOXA4 (Homo sapiens, UniProt Q00056 201-287, R217L) (Q00056 201-287 R217L): as the sequence (Q00056 201-287) above, with R17L counted along it
Chain of HOXA2 (Homo sapiens, UniProt O43364 129-215, R185K) (O43364 129-215 R185K): as the sequence (O43364 129-215 Y150S) above, with S22Y, R57K counted along it
Chain of HOXA2 (Homo sapiens, UniProt O43364 129-215, R185T) (O43364 129-215 R185T): as the sequence (O43364 129-215 Y150S) above, with S22Y, R57T counted along it
Chain of HOXA7 (Homo sapiens, UniProt P31268 116-202, W177C) (P31268 116-202 W177C): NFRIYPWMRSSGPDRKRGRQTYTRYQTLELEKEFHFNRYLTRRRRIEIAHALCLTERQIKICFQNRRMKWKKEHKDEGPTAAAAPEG
Chain of HOXC9 (Homo sapiens, UniProt P31274 178-260, R193K) (P31274 178-260 R193K): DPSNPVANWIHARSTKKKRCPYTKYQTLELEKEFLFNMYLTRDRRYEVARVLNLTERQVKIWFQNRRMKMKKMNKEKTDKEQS
Chain of HOXC9 (Homo sapiens, UniProt P31274 178-260) (P31274 178-260): as the sequence (P31274 178-260 R193K) above, with K16R counted along it
Chain of VAX1 (Homo sapiens, UniProt Q5SQQ9 86-172) (Q5SQQ9 86-172): as the sequence (Q5SQQ9 86-172 T142I) above, with I57T counted along it
Chain of ALX3 (Homo sapiens, UniProt O95076 139-225, L168V) (O95076 139-225 L168V): as the sequence (O95076 139-225 L168Q) above, with Q30V counted along it
Chain of HOXA7 (Homo sapiens, UniProt P31268 116-202) (P31268 116-202): as the sequence (P31268 116-202 W177C) above, with C62W counted along it
Chain of VAX1 (Homo sapiens, UniProt Q5SQQ9 86-172, K157R) (Q5SQQ9 86-172 K157R): as the sequence (Q5SQQ9 86-172 T142I) above, with I57T, K72R counted along it
Chain of ALX3 (Homo sapiens, UniProt O95076 139-225, N203S) (O95076 139-225 N203S): as the sequence (O95076 139-225 L168Q) above, with Q30L, N65S counted along it
Chain of ALX3 (Homo sapiens, UniProt O95076 139-225) (O95076 139-225): as the sequence (O95076 139-225 L168Q) above, with Q30L counted along it
Chain of ALX3 (Homo sapiens, UniProt O95076 139-225, N203Q) (O95076 139-225 N203Q): as the sequence (O95076 139-225 L168Q) above, with Q30L, N65Q counted along it

As to ATTCATTA, the binding signal in test [1] is 13.1 upbm affinity estimate (log intensity, higher = more binding, comparable within an allelic series); in test [2] it was 10.5 upbm affinity estimate (log intensity, higher = more binding, comparable within an allelic series); in test [3] it was 12.1 upbm affinity estimate (log intensity, higher = more binding, comparable within an allelic series); in test [4] it was 13.7 upbm affinity estimate (log intensity, higher = more binding, comparable within an allelic series); in test [5] it was 13.7 upbm affinity estimate (log intensity, higher = more binding, comparable within an allelic series); in test [6], 11.6 upbm affinity estimate (log intensity, higher = more binding, comparable within an allelic series).
For the sequence ATTTGAAC, the binding signal is 9.93 upbm affinity estimate (log intensity, higher = more binding, comparable within an allelic series) in test [1]; 10.9 upbm affinity estimate (log intensity, higher = more binding, comparable within an allelic series) in test [7]; 9.93 upbm affinity estimate (log intensity, higher = more binding, comparable within an allelic series) in test [4]; 10.8 upbm affinity estimate (log intensity, higher = more binding, comparable within an allelic series) in test [8]; 11 upbm affinity estimate (log intensity, higher = more binding, comparable within an allelic series) in [9].
Take CATAATGA: the binding signal in test [1] was 13 upbm affinity estimate (log intensity, higher = more binding, comparable within an allelic series); in [2], 10.6 upbm affinity estimate (log intensity, higher = more binding, comparable within an allelic series); in test [10], 12 upbm affinity estimate (log intensity, higher = more binding, comparable within an allelic series); in [3], 11.9 upbm affinity estimate (log intensity, higher = more binding, comparable within an allelic series); in test [4] it was 13.5 upbm affinity estimate (log intensity, higher = more binding, comparable within an allelic series); in [11], 13.1 upbm affinity estimate (log intensity, higher = more binding, comparable within an allelic series). The binding signal in test [5] is 13.6 upbm affinity estimate (log intensity, higher = more binding, comparable within an allelic series); in test [12], 11 upbm affinity estimate (log intensity, higher = more binding, comparable within an allelic series); in test [6], 11.3 upbm affinity estimate (log intensity, higher = more binding, comparable within an allelic series); in [13], 12.1 upbm affinity estimate (log intensity, higher = more binding, comparable within an allelic series).
In the case of ACCCGTGG, the binding signal in test [1] is 7.52 upbm affinity estimate (log intensity, higher = more binding, comparable within an allelic series); in [2] it was 9.91 upbm affinity estimate (log intensity, higher = more binding, comparable within an allelic series); in test [3], 9.76 upbm affinity estimate (log intensity, higher = more binding, comparable within an allelic series); in test [4], 7.53 upbm affinity estimate (log intensity, higher = more binding, comparable within an allelic series); in test [5], 9.78 upbm affinity estimate (log intensity, higher = more binding, comparable within an allelic series); in test [6], 9.9 upbm affinity estimate (log intensity, higher = more binding, comparable within an allelic series).
As for CCAGGCAG, the binding signal was 7.62 upbm affinity estimate (log intensity, higher = more binding, comparable within an allelic series) in test [1]; 9.9 upbm affinity estimate (log intensity, higher = more binding, comparable within an allelic series) in [2]; 9.02 upbm affinity estimate (log intensity, higher = more binding, comparable within an allelic series) in [14]; 9.88 upbm affinity estimate (log intensity, higher = more binding, comparable within an allelic series) in [3]; 7.62 upbm affinity estimate (log intensity, higher = more binding, comparable within an allelic series) in test [4]; 7.78 upbm affinity estimate (log intensity, higher = more binding, comparable within an allelic series) in test [15]. Also, the binding signal was 9.85 upbm affinity estimate (log intensity, higher = more binding, comparable within an allelic series) in test [5]; 7.65 upbm affinity estimate (log intensity, higher = more binding, comparable within an allelic series) in [16]; 7.7 upbm affinity estimate (log intensity, higher = more binding, comparable within an allelic series) in test [17]; 7.82 upbm affinity estimate (log intensity, higher = more binding, comparable within an allelic series) in [18]; 9.95 upbm affinity estimate (log intensity, higher = more binding, comparable within an allelic series) in [6]; 7.76 upbm affinity estimate (log intensity, higher = more binding, comparable within an allelic series) in test [19]. Also, the binding signal in test [20] is 9.1 upbm affinity estimate (log intensity, higher = more binding, comparable within an allelic series).
On to TATTTAAA, for which the binding signal in test [1] is 11.2 upbm affinity estimate (log intensity, higher = more binding, comparable within an allelic series); in [2], 10.5 upbm affinity estimate (log intensity, higher = more binding, comparable within an allelic series); in test [4], 11.2 upbm affinity estimate (log intensity, higher = more binding, comparable within an allelic series); in test [5] it was 12 upbm affinity estimate (log intensity, higher = more binding, comparable within an allelic series).
For the sequence CGGCGGTC, the binding signal in test [1] is 7.42 upbm affinity estimate (log intensity, higher = more binding, comparable within an allelic series); in test [2], 9.72 upbm affinity estimate (log intensity, higher = more binding, comparable within an allelic series); in test [3], 9.69 upbm affinity estimate (log intensity, higher = more binding, comparable within an allelic series); in [4], 7.32 upbm affinity estimate (log intensity, higher = more binding, comparable within an allelic series); in test [5], 9.77 upbm affinity estimate (log intensity, higher = more binding, comparable within an allelic series); in [6] it was 9.76 upbm affinity estimate (log intensity, higher = more binding, comparable within an allelic series).
Consider ATAATGAC, for which the binding signal is 12.9 upbm affinity estimate (log intensity, higher = more binding, comparable within an allelic series) in test [1]; 10.4 upbm affinity estimate (log intensity, higher = more binding, comparable within an allelic series) in test [2]; 11.2 upbm affinity estimate (log intensity, higher = more binding, comparable within an allelic series) in [21]; 9.89 upbm affinity estimate (log intensity, higher = more binding, comparable within an allelic series) in test [14]; 12.4 upbm affinity estimate (log intensity, higher = more binding, comparable within an allelic series) in [10]; 12.1 upbm affinity estimate (log intensity, higher = more binding, comparable within an allelic series) in test [3]. In addition, the binding signal in test [4] is 13.6 upbm affinity estimate (log intensity, higher = more binding, comparable within an allelic series); in test [11], 13.2 upbm affinity estimate (log intensity, higher = more binding, comparable within an allelic series); in [5], 13.7 upbm affinity estimate (log intensity, higher = more binding, comparable within an allelic series); in test [22], 12.6 upbm affinity estimate (log intensity, higher = more binding, comparable within an allelic series); in test [23], 12.5 upbm affinity estimate (log intensity, higher = more binding, comparable within an allelic series); in [12] it was 10.8 upbm affinity estimate (log intensity, higher = more binding, comparable within an allelic series). Further, the binding signal in test [24] is 8.74 upbm affinity estimate (log intensity, higher = more binding, comparable within an allelic series); in [6], 11.4 upbm affinity estimate (log intensity, higher = more binding, comparable within an allelic series); in test [13], 12.4 upbm affinity estimate (log intensity, higher = more binding, comparable within an allelic series); in test [25], 12.3 upbm affinity estimate (log intensity, higher = more binding, comparable within an allelic series); in test [20], 11.7 upbm affinity estimate (log intensity, higher = more binding, comparable within an allelic series).
